Experimental data from PubChem BioAssay AID686979 (National Center for Advancing Translational Sciences (NCATS), 2013).
Among all 420,000 compounds or so, about 50,000 (12%) were called active. Another 26% or so got no clear call; they are omitted. This is one part of a sample in which actives are shown more often than they occur. Values without a mark were called inactive. Calls follow the shape of the dose curve; as a rule, active = well fitted inhibition curve with a large enough effect; inconclusive = small, poorly fitted or top-dose-only effect; inactive = flat fitted curve, though single readings scatter.

Assay: qHTS for Inhibitors of human tyrosyl-DNA phosphodiesterase 1 (TDP1): qHTS in cells in presence of CPT; also: nearly all actives have a fitted effect of over 55% in size
Conditions: chicken DT40 Tdp1-/-;hTDP1 cells + 20 nM CPT, ATP luminescence, 48 h; series mostly up to 46.2 µM; activity change, negative = growth inhibition: at the top concentration
In short: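 Chicken DT40 Tdp1-/- cells stably complemented with human TDP1 were seeded at 400 cells/well in medium containing 20 nM camptothecin, exposed to pin-transferred compounds, and grown at 37 °C for at least 48 hr. Viability was read as ATP luminescence.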
% is scaled to controls: 0 for no effect and ±100 for the full control effect; potency is read from the fitted curve at half-maximal effect.

| Compound | activity change, negative = growth inhibition [%] | Potency |
| --- | --- | --- |
| COc1ccc(C2=CC(c3ccccc3Cl)n3nc(-c4ccc(Cl)cc4)nc3N2)cc1 (stereo not given) | -25.4 |  |
| COc1ccc(C(=O)N2CCCC(C(=O)c3ccccc3OC)C2)cc1OC (stereo not given) | 3.42 |  |
| COc1cc2c(cc1OC)C(COc1ccc(F)cc1)N(C(=O)c1ccccc1F)CC2 (stereo not given) |  | 18.4 µM (active) |
| N#Cc1c(-c2ccc(F)cc2)cc(C2CC2)nc1SCC(=O)c1cccs1 |  | inactive |
| COc1ccc(C2=NO[C@@H]3C(=O)N(Cc4ccccc4)C(=O)[C@H]23)cc1OC | 3.64 |  |
| CCn1c(SCc2ccccc2)nc2c(c1=O)SCC2 | -21.4 |  |
| CCC1(C)COC(c2ccc(OC)c(OC)c2)OC1 (stereo not given) | -1.89 |  |
| CN(CCO)C(=O)c1nc[nH]c1C(=O)N(C)Cc1ccccc1 | -26.5 |  |
| Cc1cccn2c(=O)nc(SCC(=O)NCc3ccccc3Cl)nc12 | -0.21 |  |
| O=S(=O)(O)c1nc2ccccc2n1Cc1ccc(Cl)cc1 | 0.399 |  |
| CC1CCc2sc(C(=O)NCC(c3ccco3)N3CCCCC3)cc2C1 (stereo not given) |  | 16.4 µM (active) |
| O=C(CN1CCCCCC1)Nc1c(Cl)cc(Cl)cc1Cl | -25.1 |  |
| O=C(COc1ccc(/C=N/NS(=O)(=O)c2ccccc2)cc1)NCCc1ccccc1 | -22.2 |  |
| CC1(C)O[C@@H]2[C@H](O1)[C@@H](CO)O[C@H]2n1c(N2CCCCC2)nc2c(N)ncnc21 | 3.84 |  |
| CCc1ccc(-c2nc(SCC(=O)NC3CCCC3)n[nH]2)cc1 |  | 25.9 µM (active) |
| O=C(NCCN1CCOC1=O)C1CCC(=O)N(CCc2ccc(Cl)cc2)C1 (stereo not given) | -3.33 |  |
| CCC(=O)c1c[nH]c(C(=O)NCC2CCCO2)c1 (stereo not given) | -0.0051 |  |
| NS(=O)(=O)c1ccc(NC(=O)COC(=O)c2c3c(nc4ccccc24)/C(=C\c2ccc4c(c2)OCO4)CCC3)cc1 |  | 18.4 µM (active) |
| Nc1c(C(=O)OCC(=O)Nc2ccc(OC(F)F)cc2)[nH]c(=O)[nH]c1=O | 1.58 |  |
| COc1cccc(CC(=O)N2CCCC(CCC(=O)N3CCN(c4ccccn4)CC3)C2)c1 (stereo not given) | -6.11 |  |
| C[N+](C)(C)CCNC(=O)c1c[nH]c2ccccc12 | 2.23 |  |
| O=C(Nc1ccc2nc3n(c(=O)c2c1)CCCC3)c1ccc(Cl)nc1 | -13.5 |  |

| Compound | activity change, negative = growth inhibition [%] | Potency |
| --- | --- | --- |
| CCN(Cc1ccccc1)C(=O)c1cn(-c2cccc(OC)c2)c(=O)c2ccccc12 |  | 18.4 µM (active) |
| CCC(C)c1ccccc1N1CC(C(=O)N2CCN(S(=O)(=O)c3ccc(F)cc3)CC2)CC1=O (stereo not given) | -14.4 |  |
| COc1ccc(-c2cnc(SCCNC(=O)c3ccc4c(c3)OCO4)[nH]2)cc1 | -10.2 |  |
| COC(=O)c1ccc([C@@H](O)[C@H](C)C(=O)CC(=O)OC(C)(C)C)cc1 | 4.03 |  |
| COc1ccc(Cn2c(=S)[nH]c3cc(C(=O)NCCCN4CCOCC4)ccc3c2=O)cc1 | -15.5 |  |
| CNC(=O)COC(=O)c1cc(-c2ccc(OC)cc2)nc2ccccc12 | -3.71 |  |
| Cc1cc(C)c2c(-n3cccc3)c(NC(=O)OCc3ccccc3)sc2n1 | -26.1 |  |
| Cc1ccc(-c2n[nH]c(=S)n2/N=C/c2cc3c(cc2[N+](=O)[O-])OCO3)cc1 | -1.27 |  |
| CCOc1ccc(NC(=O)CN(C)C(=O)c2c(C)noc2C)cc1OCC | 1.04 |  |
| CC(=O)Nc1cccc(NC(=O)CSc2cn(CC(=O)N3CCCC3)c3ccccc23)c1 | -26.7 |  |
| C=CC[C@H](CC(=O)N(CCO)Cc1ccccc1)C(=O)N[C@@H](COC(=O)[C@@H](CC=C)Cc1ccc(F)cc1)Cc1ccccc1 |  | 23.1 µM (active) |
| CN(C)S(=O)(=O)c1cccc(C(=O)OCC(=O)N2CCCC2=O)c1 | -12.8 |  |
| N#CCCC(C#N)(c1cccnc1)N1CCOCC1 (stereo not given) | 2.23 |  |
| COc1ccc(C2CC(c3cccs3)=NN2C(=O)CSc2nnc(N)s2)cc1OC (stereo not given) | 2.09 |  |
| Cc1ccc2c(c1)N(C(=O)CCC(=O)NCc1ccccc1F)CC(C)O2 (stereo not given) | -28.3 |  |
| CC(C)(C)OC(=O)N1CCC(C(=O)NNC(=O)c2ccc(Cl)cc2Cl)CC1 | -11.4 |  |
| CCc1nn(CC(=O)NCC(C)c2ccccc2)c(=O)c2cc3occc3n12 (stereo not given) | -15.7 |  |
| O=C(O)c1cccc(S(=O)(=O)Nc2ccc(O)cc2Sc2nc3ccccc3s2)c1 | 23.1 |  |
| Cc1ccc(S(=O)(=O)N[C@H](CO)C(C)C)cc1 | -0.0886 |  |
| O=C(/C=C/c1ccc(Cl)cc1)N1CCN(c2ccccc2[N+](=O)[O-])CC1 | -6.66 |  |
| COc1ccc(C(=O)NCCc2ccc(S(N)(=O)=O)cc2)cc1OC | 8.22 |  |
| ClC/C=C/C[n+]1ccccc1Cl | -26.5 |  |

| Compound | activity change, negative = growth inhibition [%] | Potency |
| --- | --- | --- |
| Cc1ccc(/C=C2\SC(=S)N(CCC(=O)Nc3ccc(O)cc3)C2=O)cc1 | 12 |  |
| CCOc1ccc(C(=O)c2cn(Cc3ccccc3OC)c3ccc(F)cc3c2=O)cc1 |  | 16.4 µM (active) |
| COC(=O)Cn1cnc2scc(-c3ccc(C)c(C)c3)c2c1=O | 7.8 |  |
| CCCCc1nn2c(=O)cc(COC(=O)c3ccc(NC(=O)c4ccccc4C)cc3)nc2s1 |  | 20.6 µM (active) |
| COc1ccc([N+](=O)[O-])cc1N(CC(O)CN(CC(C)C)CC(C)C)S(=O)(=O)c1ccc(C)cc1 (stereo not given) |  | 25.9 µM (active) |
| CCC(C)(C)NC(=O)C1c2ccccc2Oc2ccccc21 | 1.24 |  |
| O=C(COc1ccc(S(=O)(=O)N2CCOCC2)cc1Cl)N1CCOCC1 | 1.63 |  |
| O=C(COC(=O)CNC(=O)C1CCCCC1)Nc1cccc(F)c1 | -5.92 |  |
| O=S(=O)(Cc1ccc(Cl)cc1Cl)c1ccc(Cl)cc1 |  | 0.82 µM (active) |
| CCCn1c(NCc2ccc(N(CC)CC)cc2)nc2ccccc21 |  | 25.9 µM (active) |
| Nc1ccccc1-c1nc2ccncc2[nH]1 | -25.7 |  |
| COc1cccc(-c2ccc3c(c2)S(=O)(=O)c2cccc(C(=O)O)c2C3=O)c1OC | 3.38 |  |
| O=C(CCC(=O)N1CCCC1)Nc1ccc([N+](=O)[O-])cc1 | 0.853 |  |
| CC1(C)C2CCC1(CS(=O)(=O)NCCc1c[nH]c3ccccc13)C(=O)C2 (stereo not given) | -2.02 |  |
| CC1CCCCC1NC(=O)COc1ccc(C#N)cc1 (stereo not given) | -13.3 |  |
| COc1ccc(-c2nnc(SC(C)C(=O)NC3CC3)o2)cc1 (stereo not given) | -0.623 |  |
| O=C1CCC(CCC(=O)N2CCCC(C(=O)c3ccc(Cl)cc3)C2)=NN1 (stereo not given) | -1.89 |  |
| O=C(Nc1ccc(OC(F)(F)F)cc1)c1ccc2c(c1)no[n+]2[O-] |  | 4.11 µM (active) |
| COc1cc(C2NC(=O)NC(c3ccccc3)=C2C(C)=O)c(Br)cc1OCC(N)=O (stereo not given) | -2.61 |  |
| O=C(c1ccc(F)cc1)c1cn(Cc2ccc(F)cc2)c2cc3c(cc2c1=O)OCCO3 | -15.9 |  |
| O=C(CCCCn1c(=O)c2ccccc2n(CC(=O)Nc2cccc(C(F)(F)F)c2)c1=O)NCc1ccc2c(c1)OCO2 |  | 18.4 µM (active) |
